Test results from PubChem BioAssay (EPA / NIEHS).
Active and inactive are the calls of the source. How the source made its calls: active means hit-call score of the fitted dose curve at least 0.9, where 1 is the maximum; inactive means score below 0.9.

Experiments:
Details in all cases: mRNA level, 48 h; actives raise or lower the signal
[1] = read-out: Cyclin D1 (CCND1), CCND1 (gene 595); test: LTEA_HepaRG_CCND1: Life Technologies and Expression Analysis (LTEA) Assay for Cyclin D1 (CCND1) using HepaRG (AID 2283451)
Method in brief: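 Expression change is measured by qRT-PCR in HepaRG cells after 48 h treatment across eight concentrations topping at 100 uM, with duplicate wells and DMSO (0.5%) serving as baseline for bidirectional fitting.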

[2] = read-out: catalase (CAT), CAT (gene 847); test: LTEA_HepaRG_CAT: Life Technologies and Expression Analysis (LTEA) Assay for catalase (CAT) using HepaRG (AID 2283452);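 on AC50: TaqMan qRT-PCR signal normalized to ACTB GAPDH and POLR2A housekeeping genes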
Method in brief: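 Differentiated HepaRG cells in serum-free induction medium were dosed 48 h in duplicate, eight half-log concentrations from 100 uM in 0.5% DMSO. Transcript measured by TaqMan qRT-PCR, normalised to ACTB/GAPDH/POLR2A, fitted bidirectionally against DMSO.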

[3] = read-out: flavin-containing dimethylaniline monooxygenases 3 (FMO3), FMO3 (gene 2328); test: LTEA_HepaRG_FMO3: Life Technologies and Expression Analysis (LTEA) Assay for flavin-containing dimethylaniline monooxygenases 3 (FMO3) using HepaRG (AID 2283453)
Method in brief: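 Differentiated HepaRG cells in serum-free induction medium, exposed 48 h in duplicate to 8 half-log concentrations up to 100 uM in 0.5% DMSO. FMO3 mRNA by qRT-PCR, normalized to ACTB, GAPDH, POLR2A; bidirectional fit vs DMSO.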

[4] = read-out: Cytochrome P450 (CYP1A1), CYP1A1 (gene 1543); test: LTEA_HepaRG_CYP1A1: Life Technologies and Expression Analysis (LTEA) Assay for Cytochrome P450 (CYP1A1) using HepaRG (AID 2283454)
Method in brief: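 Using HepaRG cultures with 0.5% DMSO as vehicle, eight-concentration exposures (max 100 uM) lasted 48 h. Transcript levels were measured by TaqMan qRT-PCR and normalized to ACTB, GAPDH and POLR2A.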

[5] = read-out: CFLAR gene, CFLAR (gene 8837); test: LTEA_HepaRG_CFLAR: Life Technologies and Expression Analysis (LTEA) Assay for CFLAR gene using HepaRG (AID 2283455)
Method in brief: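 HepaRG cells were plated for 48 h, switched to serum-free induction medium, then exposed in duplicate for 48 h to 8 concentrations (top 100 uM, half-log steps, 0.5% DMSO). CFLAR mRNA was measured by qRT-PCR, normalized to ACTB, GAPDH and POLR2A.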

[6] = read-out: Forkhead box O1 (FOXO1), FOXO1 (gene 2308); test: LTEA_HepaRG_FOXO1: Life Technologies and Expression Analysis (LTEA) Assay for Forkhead box O1 (FOXO1) using HepaRG (AID 2283456)
Method in brief: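 Differentiated human HepaRG cells in serum-free induction medium were exposed in duplicate for 48 h to eight half-log concentrations (top 100 uM, 0.5% DMSO). FOXO1 mRNA was measured by TaqMan qRT-PCR, normalised to ACTB, GAPDH and POLR2A, and fitted bidirectionally against DMSO.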

[7] = read-out: growth arrest and DNA damage 45 (GADD45A), GADD45A (gene 1647); test: LTEA_HepaRG_GADD45A: Life Technologies and Expression Analysis (LTEA) Assay for growth arrest and DNA damage 45 (GADD45A) using HepaRG (AID 2283458)
Method in brief: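 Cells plated and cultured 48 h, switched to serum-free induction medium, then dosed for 48 h (100 uM top, half-log dilutions, 0.5% DMSO). RNA was isolated and transcript measured by Fluidigm qRT-PCR.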

[8] = read-out: Forkhead box O3 (FOXO3), FOXO3 (gene 2309); test: LTEA_HepaRG_FOXO3: Life Technologies and Expression Analysis (LTEA) Assay for Forkhead box O3 (FOXO3) using HepaRG (AID 2283459)
Method in brief: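 Differentiated human HepaRG cells in serum-free induction medium were exposed in duplicate for 48 h to eight half-log concentrations up to 100 uM in 0.5% DMSO. FOXO3 mRNA was quantified by qRT-PCR, normalized to ACTB, GAPDH and POLR2A, with bidirectional fitting versus DMSO.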

[9] = read-out: ABC Transporter (ABCB1), ABCB1 (gene 5243); test: LTEA_HepaRG_ABCB1: Life Technologies and Expression Analysis (LTEA) Assay for ABC Transporter (ABCB1) using HepaRG (AID 2283460)
Method in brief: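 Differentiated human HepaRG cells, plated 48 h then switched to serum-free induction medium, were exposed in duplicate to eight half-log concentrations up to 100 uM in 0.5% DMSO for 48 h. ABCB1 mRNA was measured by TaqMan qRT-PCR, normalized to ACTB/GAPDH/POLR2A.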

[10] = read-out: growth arrest and DNA damage 45 (GADD45B), GADD45B (gene 4616); test: LTEA_HepaRG_GADD45B: Life Technologies and Expression Analysis (LTEA) Assay for growth arrest and DNA damage 45 (GADD45B) using HepaRG (AID 2283461)
Method in brief: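 Human HepaRG monolayers receive chemicals for 48 h at eight half-log concentrations, highest 100 uM, in 0.5% DMSO. Expression is measured by TaqMan qRT-PCR and normalized to ACTB, GAPDH and POLR2A.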

[11] = read-out: ABC Transporter (ABCC3), ABCC3 (gene 8714); test: LTEA_HepaRG_ABCC3: Life Technologies and Expression Analysis (LTEA) Assay for ABC Transporter (ABCC3) using HepaRG (AID 2283462)
Method in brief: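 Transcriptional change of ABCC3 in HepaRG after 48 h treatment, determined by qRT-PCR normalized to endogenous controls. Concentrations spanned eight half-log steps to 100 uM in 0.5% DMSO.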

[12] = read-out: ABC Transporter (ABCB11), ABCB11 (gene 8647); test: LTEA_HepaRG_ABCB11: Life Technologies and Expression Analysis (LTEA) Assay for ABC Transporter (ABCB11) using HepaRG (AID 2283463)
Method in brief: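 Differentiated human HepaRG cells were exposed for 48 h in serum-free induction medium to eight half-log concentrations up to 100 uM in 0.5% DMSO. ABCB11 mRNA was quantified by qRT-PCR, normalized to ACTB, GAPDH and POLR2A, and fitted bidirectionally versus DMSO.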

[13] = read-out: ABC Transporter (ABCC2), ABCC2 (gene 1244); test: LTEA_HepaRG_ABCC2: Life Technologies and Expression Analysis (LTEA) Assay for ABC Transporter (ABCC2) using HepaRG (AID 2283464)
Method in brief: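 After plating and 48 h culture, HepaRG medium is replaced with serum-free induction medium and chemicals are added (8 concentrations, max 100 uM, 0.5% DMSO) for 48 h. Total RNA then undergoes qRT-PCR for ABCC2 with housekeeping normalization.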

[14] = read-out: Broad substrate specificity ATP-binding cassette transporter ABCG2 (Homo sapiens) (UniProt Q9UNQ0); test: LTEA_HepaRG_ABCG2: Life Technologies and Expression Analysis (LTEA) Assay for ABC Transporter (ABCG2) using HepaRG (AID 2283465)
Method in brief: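 Differentiated HepaRG cells in serum-free induction medium were exposed for 48 h, in duplicate, to eight half-log concentrations up to 100 uM in 0.5% DMSO. ABCG2 mRNA was measured by TaqMan qRT-PCR, normalized to ACTB, GAPDH and POLR2A, and fitted bidirectionally versus DMSO.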

[15] = read-out: ATP-citrate lyase (ACLY), ACLY (gene 47); test: LTEA_HepaRG_ACLY: Life Technologies and Expression Analysis (LTEA) Assay for ATP-citrate lyase (ACLY) using HepaRG (AID 2283466)
Method in brief: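 Differentiated human HepaRG cells in serum-free induction medium exposed 48 h, in duplicate, to eight half-log concentrations from 100 uM top in 0.5% DMSO; ACLY mRNA measured by qRT-PCR, normalized to ACTB, GAPDH, POLR2A, fitted bidirectionally versus DMSO.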

[16] = read-out: Peroxisomal acyl-coenzyme A oxidase 1 (ACOX1) gene, ACOX1 (gene 51); test: LTEA_HepaRG_ACOX1: Life Technologies and Expression Analysis (LTEA) Assay for Peroxisomal acyl-coenzyme A oxidase 1 (ACOX1) gene using HepaRG (AID 2283467)
Method in brief: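 Differentiated human HepaRG cells were exposed in duplicate for 48 h in serum-free induction medium to eight half-log concentrations up to 100 uM in 0.5% DMSO. ACOX1 mRNA was then quantified by TaqMan qRT-PCR, normalized to ACTB, GAPDH and POLR2A.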

[17] = read-out: Alkaline Phosphatase, Placental (ALPP) gene, ALPP (gene 250); test: LTEA_HepaRG_ALPP: Life Technologies and Expression Analysis (LTEA) Assay for Alkaline Phosphatase, Placental (ALPP) gene using HepaRG (AID 2283468)
Method in brief: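 Using human liver HepaRG cells, chemicals are tested in duplicate over 48 h at half-log concentrations topping at 100 uM; phenobarbital 1 mM serves as induction control. ALPP mRNA change by qRT-PCR, bidirectional fit against vehicle.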

[18] = read-out: Bcl-2 (BAD) gene, BAD (gene 572); test: LTEA_HepaRG_BAD: Life Technologies and Expression Analysis (LTEA) Assay for Bcl-2 (BAD) gene using HepaRG (AID 2283469)
Method in brief: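 Differentiated human HepaRG cells in serum-free induction medium were exposed in duplicate for 48 h to eight concentrations (top 100 uM, half-log steps, 0.5% DMSO). BAD mRNA was quantified by qRT-PCR normalised to ACTB, GAPDH and POLR2A, with bidirectional fitting versus DMSO.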

[19] = read-out: Bcl-2 (BAX) gene, BAX (gene 581); test: LTEA_HepaRG_BAX: Life Technologies and Expression Analysis (LTEA) Assay for Bcl-2 (BAX) gene using HepaRG (AID 2283470)
Method in brief: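 HepaRG (human liver), 48 h exposure, duplicate wells. 8-pt curve, half-log from 100 uM, 0.5% DMSO. BAX transcript by TaqMan qRT-PCR; ACTB/GAPDH/POLR2A normalization; gain or loss vs DMSO baseline.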

Measured: AC50

Broad substrate specificity ATP-binding cassette transporter ABCG2 (Homo sapiens), sequence (Q9UNQ0 whole entry, looked up): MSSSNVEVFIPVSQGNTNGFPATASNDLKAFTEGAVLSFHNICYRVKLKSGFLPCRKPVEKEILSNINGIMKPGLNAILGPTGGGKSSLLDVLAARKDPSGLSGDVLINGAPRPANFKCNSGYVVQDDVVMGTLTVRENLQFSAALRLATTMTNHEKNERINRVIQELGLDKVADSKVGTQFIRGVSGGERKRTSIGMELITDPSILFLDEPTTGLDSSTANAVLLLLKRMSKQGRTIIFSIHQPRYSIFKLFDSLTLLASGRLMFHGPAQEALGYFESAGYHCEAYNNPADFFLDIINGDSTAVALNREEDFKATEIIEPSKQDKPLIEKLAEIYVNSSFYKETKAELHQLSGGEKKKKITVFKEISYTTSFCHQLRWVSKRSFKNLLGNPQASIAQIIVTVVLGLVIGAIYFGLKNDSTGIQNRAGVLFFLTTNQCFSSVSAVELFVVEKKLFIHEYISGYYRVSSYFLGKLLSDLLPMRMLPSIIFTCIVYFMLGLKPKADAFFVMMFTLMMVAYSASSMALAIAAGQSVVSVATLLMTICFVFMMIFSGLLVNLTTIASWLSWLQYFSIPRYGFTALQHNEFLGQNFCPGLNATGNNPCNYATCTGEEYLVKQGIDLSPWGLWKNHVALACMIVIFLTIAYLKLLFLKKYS

CC(C)COC(=O)CCCCC(=O)OCC(C)C
inactive: all assays above

CCCCOC(=O)CCCCC(=O)OCCCC
active: [4] 50 µM
not listed: [19]
inactive: all other assays above

O=C(NS(=O)(=O)/C=C/c1cccs1)c1ccc(F)cc1Br
active: [4] 50 µM | [9] 13.2 µM | [12] 50 µM | [13] 7.3 µM | [14] 9.27 µM
inactive: all other assays above

CCc1cc(C2=C(C(=O)O)N(c3ccccc3C(F)(F)F)S(=O)(=O)c3ccccc32)cc2c1OCO2
active: [2] 50 µM | [3] 78.8 µM | [4] 50 µM | [9] 3.3 µM | [12] 32.1 µM | [13] 1.64 µM | [14] 23.7 µM | [15] 65.2 µM | [17] 30.9 µM | [19] 50 µM
inactive: [1] | [5] | [6] | [7] | [8] | [10] | [11] | [16] | [18]

CCc1nc(N)nc(N)c1-c1ccc(Cl)cc1
active: [2] 30.6 µM | [3] 69.4 µM | [7] 27.2 µM | [11] 74.5 µM | [12] 33 µM | [15] 80.4 µM | [16] 18.6 µM | [17] 44.2 µM
inactive: all other assays above

CN(C)C(=O)NC1(c2ccccc2)CCN(CC[C@@]2(c3ccc(F)c(F)c3)CN(C(=O)c3ccccc3)CCO2)CC1
active: [3] 57 µM | [4] 47 µM | [9] 1.86 µM | [11] 47 µM | [12] 1.96 µM | [13] 3.81 µM | [15] 47 µM
not listed: [19]
inactive: all other assays above

O=NO
inactive: all assays above
